Targets with a hit are over-represented here; the source holds about 7,900 in all. About 0.6% of all pairs of compound and target were hits.
What was measured:
Test in all cases: log2 fold change, soluble protein after heating vs DMSO (PISA); higher = thermal stabilisation; K562 cells, 10 uM, 30 min; active = over 0.2 and 3.5 SD of the protein, either way, in both replicates (recomputed)
[1] = compound: Cc1ccc(NC(=O)c2ccc(CN3CC[C@H](N(C)C)C3)c(C(F)(F)F)c2)cc1Nc1nccc(-c2cncnc2)n1 [bafetinib]
Outline: (§1)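 Soluble protein was defined as the supernatant after 21,000xg for 90 min. It came from K562 cells at 2×10^6 cells/mL given 10 μM compound for 30 min, heated in aliquots for 3 min across 48°C-58°C, pooled, and extracted in PBS with 0.5% NP-40 at 4°C, and was quantified by TMTpro 16plex LC-MS/MS with equalised channel sums. Thermal stability against control samples, from duplicates, is reported as log2 fold change.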

[2] = compound: Cc1cccc(CC(=O)N2CCc3c2ccc(-c2cn(C)c4ncnc(N)c24)c3F)n1
Outline: as §1

[3] = compound: Cc1cn(-c2cc(NC(=O)c3ccc(C)c(Nc4nccc(-c5cccnc5)n4)c3)cc(C(F)(F)F)c2)cn1 [nilotinib]
Outline: as §1

[4] = compound: Cc1nc(Nc2n[nH]c3c2CN(C(=O)N[C@H](CN(C)C)c2ccccc2)C3(C)C)c2sccc2n1
Outline: as §1

[5] = compound: Cc1nc(Nc2ncc(C(=O)Nc3c(C)cccc3Cl)s2)cc(N2CCN(CCO)CC2)n1 [dasatinib]
Outline: as §1

[6] = compound: Cc1ncc(-c2ccnc(Nc3ccc(S(C)(=O)=O)cc3)n2)n1C(C)C
Outline: as §1

[7] = compound: Cn1cc(-c2ccc3c(c2)CCN3C(=O)Cc2cccc(C(F)(F)F)c2)c2c(N)ncnc21
Outline: as §1

[8] = compound: Cn1cc(-c2ccc3nnc(C(F)(F)c4ccc5ncccc5c4)n3n2)cn1
Outline: as §1

[9] = compound: Cn1cncc1[C@@](N)(c1ccc(Cl)cc1)c1ccc2c(c1)c(-c1cccc(Cl)c1)cc(=O)n2C [tipifarnib]
Outline: as §1

[10] = compound: FC(F)(F)c1ccc(/C=C/c2nc(COc3ccc(CCCCn4ccnn4)cc3)co2)cc1 [mubritinib]
Outline: as §1

[11] = compound: NC(=O)Nc1cc(-c2cccc(F)c2)sc1C(=O)N[C@H]1CCCNC1
Outline: as §1

[12] = compound: NC(=O)c1cnc(N[C@@H]2CCCC[C@@H]2N)nc1Nc1cccc(-n2nccn2)c1
Outline: as §1

[13] = compound: NC1(c2ccc(-c3nc4ccn5c(=O)[nH]nc5c4cc3-c3ccccc3)cc2)CCC1
Outline: as §1

[14] = compound: NCC(=O)Nc1ccc(-n2nc(C(F)(F)F)cc2-c2ccc3c(ccc4ccccc43)c2)cc1
Outline: as §1

[15] = compound: Nc1ccccc1NC(=O)c1ccc(CNC(=O)OCc2cccnc2)cc1 [entinostat]
Outline: as §1

[16] = compound: O=C(CCCCCCC(=O)Nc1ccccc1)NO [vorinostat]
Outline: as §1

[17] = compound: O=C(CCCCCCNC(=O)c1cnc(N(c2ccccc2)c2ccccc2Cl)nc1)NO [citarinostat]
Outline: as §1

[18] = compound: O=C(O)c1ccc2c(c1)nc(Nc1cccc(Cl)c1)c1ccncc12 [silmitasertib]
Outline: as §1

[19] = compound: O=C1NC(=O)C(c2cnc3ccccn23)=C1c1cn2c3c(cc(F)cc13)CN(C(=O)N1CCCCC1)CC2
Outline: as §1

[20] = compound: c1cc(OCCN2CCCCC2)cc(-c2n[nH]c3ccc(-c4nnc[nH]4)cc23)c1
Outline: as §1

Measured: log2 fold change

PIR (UniProt O00625)
UniProt O00625, sequence (O00625 whole entry, looked up): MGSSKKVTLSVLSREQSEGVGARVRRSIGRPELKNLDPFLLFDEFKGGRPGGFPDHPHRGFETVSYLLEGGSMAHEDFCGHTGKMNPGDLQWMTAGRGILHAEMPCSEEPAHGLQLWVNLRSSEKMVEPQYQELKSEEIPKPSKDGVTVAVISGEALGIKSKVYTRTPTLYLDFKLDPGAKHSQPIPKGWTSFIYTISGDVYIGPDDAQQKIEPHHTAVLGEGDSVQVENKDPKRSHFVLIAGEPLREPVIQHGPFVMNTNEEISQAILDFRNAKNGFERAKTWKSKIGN
inactive: [1] -0.073 | [2] 0.001 | [3] 0.009 | [4] -0.006 | [5] -0.044 | [6] -0.014 | [7] -0.003 | [8] 0.028 | [9] -0.069 | [10] 0.11 | [11] -0.047 | [12] -0.053 | [13] -0.195 | [14] -0.024 | [15] -0.022 | [17] -0.014 | [18] -0.038 | [19] -0.012
active: [16] -0.625 | [20] 0.253

PRKAR2B (UniProt P31323)
UniProt P31323, sequence (P31323 whole entry, looked up): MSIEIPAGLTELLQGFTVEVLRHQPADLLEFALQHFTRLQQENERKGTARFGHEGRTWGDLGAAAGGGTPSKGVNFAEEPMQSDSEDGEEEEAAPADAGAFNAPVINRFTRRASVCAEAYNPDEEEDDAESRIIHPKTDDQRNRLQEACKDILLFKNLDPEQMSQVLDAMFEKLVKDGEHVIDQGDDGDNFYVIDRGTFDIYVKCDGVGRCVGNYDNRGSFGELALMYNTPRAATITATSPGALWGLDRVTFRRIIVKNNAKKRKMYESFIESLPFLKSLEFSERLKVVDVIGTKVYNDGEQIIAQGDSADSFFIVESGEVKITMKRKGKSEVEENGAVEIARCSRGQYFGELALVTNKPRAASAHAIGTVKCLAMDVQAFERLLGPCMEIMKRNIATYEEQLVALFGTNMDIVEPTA
inactive: [1] -0.022 | [2] 0.133 | [3] 0.012 | [5] -0.078 | [6] -0.16 | [7] 0.022 | [8] -0.07 | [9] -0.103 | [10] 0.189 | [12] -0.152 | [13] -0.223 | [14] 0.016 | [15] 0.027 | [16] 0.112 | [17] 0.078 | [18] 0.008 | [19] -0.003 | [20] -0.013
active: [4] -1.23 | [11] -0.964

PI4K2A (UniProt Q9BTU6)
UniProt Q9BTU6, sequence (Q9BTU6 whole entry, looked up): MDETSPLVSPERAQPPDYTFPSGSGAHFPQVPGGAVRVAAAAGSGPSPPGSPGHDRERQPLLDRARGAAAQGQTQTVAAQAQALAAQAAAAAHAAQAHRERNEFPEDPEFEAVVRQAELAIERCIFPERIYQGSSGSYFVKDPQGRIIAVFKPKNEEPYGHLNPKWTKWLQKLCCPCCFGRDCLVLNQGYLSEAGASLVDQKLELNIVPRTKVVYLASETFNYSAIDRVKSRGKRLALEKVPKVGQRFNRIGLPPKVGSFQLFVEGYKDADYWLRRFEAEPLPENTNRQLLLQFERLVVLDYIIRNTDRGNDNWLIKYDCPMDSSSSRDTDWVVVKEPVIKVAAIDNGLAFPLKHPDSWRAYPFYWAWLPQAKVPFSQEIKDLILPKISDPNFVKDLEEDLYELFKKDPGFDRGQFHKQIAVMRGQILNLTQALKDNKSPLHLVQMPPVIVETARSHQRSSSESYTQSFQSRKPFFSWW
inactive: [1] -0.127 | [2] -0.042 | [3] 0.004 | [4] 0.037 | [5] -0.011 | [6] 0.076 | [7] 0.002 | [8] 0.056 | [9] 0.031 | [10] -0.006 | [11] 0.033 | [12] 0.204 | [13] -0.152 | [14] -0.05 | [15] -0.013 | [16] 0.039 | [17] 0.072 | [18] -0.012 | [19] -0.05 | [20] 0.003

PTGR2 (UniProt Q8N8N7)
UniProt Q8N8N7, sequence (Q8N8N7 whole entry, looked up): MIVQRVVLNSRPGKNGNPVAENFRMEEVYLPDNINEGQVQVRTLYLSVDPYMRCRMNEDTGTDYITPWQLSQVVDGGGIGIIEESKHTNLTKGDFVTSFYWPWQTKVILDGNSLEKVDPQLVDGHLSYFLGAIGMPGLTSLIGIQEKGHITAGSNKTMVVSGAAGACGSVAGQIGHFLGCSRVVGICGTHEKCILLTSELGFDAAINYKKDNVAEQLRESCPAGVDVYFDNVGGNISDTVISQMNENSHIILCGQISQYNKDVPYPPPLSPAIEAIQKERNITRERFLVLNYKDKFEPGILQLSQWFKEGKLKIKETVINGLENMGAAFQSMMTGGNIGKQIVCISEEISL
active: [8] 0.485 | [19] 0.611
inactive: [1] 0.084 | [2] -0.151 | [3] 0.003 | [4] -0.215 | [5] -0.025 | [6] 0.07 | [7] 0.112 | [9] 0.184 | [10] -0.066 | [11] -0.039 | [12] -0.077 | [13] 0.123 | [14] -0.164 | [15] -0.05 | [16] -0.149 | [17] 0.009 | [18] -0.011 | [20] 0.231

PGGHG (UniProt Q32M88)
inactive: [1] -0.036 | [2] -0.001 | [3] 0.012 | [4] 0.023 | [5] 0.009 | [6] -0.078 | [7] -0.152 | [8] 0.058 | [9] -0.077 | [10] 0.047 | [11] -0.036 | [12] -0.155 | [13] -0.051 | [14] 0.083 | [15] -0.033 | [16] 0.019 | [17] -0.009 | [18] 0.073 | [19] -0.076 | [20] 0.058

PRMT3 (UniProt O60678)
UniProt O60678, sequence (O60678 whole entry, looked up): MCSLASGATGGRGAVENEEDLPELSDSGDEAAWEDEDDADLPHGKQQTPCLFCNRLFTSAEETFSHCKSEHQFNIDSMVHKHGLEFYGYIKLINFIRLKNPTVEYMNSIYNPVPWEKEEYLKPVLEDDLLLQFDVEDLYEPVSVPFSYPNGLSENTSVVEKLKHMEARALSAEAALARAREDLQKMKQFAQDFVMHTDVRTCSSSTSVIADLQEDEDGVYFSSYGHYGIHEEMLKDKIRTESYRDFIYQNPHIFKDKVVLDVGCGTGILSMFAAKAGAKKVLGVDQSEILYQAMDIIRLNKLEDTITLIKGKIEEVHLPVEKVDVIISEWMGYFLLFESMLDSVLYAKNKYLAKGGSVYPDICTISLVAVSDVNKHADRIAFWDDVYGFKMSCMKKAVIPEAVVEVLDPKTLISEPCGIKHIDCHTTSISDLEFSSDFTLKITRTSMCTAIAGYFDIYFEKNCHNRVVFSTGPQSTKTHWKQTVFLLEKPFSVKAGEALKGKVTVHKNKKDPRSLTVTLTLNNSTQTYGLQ
inactive: [1] 0.048 | [2] 0.034 | [3] -0.155 | [4] 0.011 | [5] -0.153 | [6] -0.02 | [7] -0.044 | [8] -0.004 | [9] -0.126 | [10] 0.081 | [11] 0.042 | [12] -0.05 | [13] -0.187 | [14] -0.034 | [15] 0.055 | [16] 0.041 | [17] 0.042 | [18] -0.023 | [19] -0.027 | [20] -0.027

POLR2A (UniProt P24928)
active: [6] 0.511
inactive: [1] -0.019 | [2] -0.014 | [3] -0.039 | [4] 0.24 | [5] -0.066 | [7] 0 | [8] -0.037 | [9] 0.004 | [10] 0.038 | [11] -0.057 | [12] 0.121 | [13] -0.049 | [14] -0.094 | [15] 0.049 | [16] -0.067 | [17] -0.062 | [18] 0.086 | [19] 0.059 | [20] -0.05

PCBP2 isoform 3 (UniProt Q15366)
UniProt Q15366, sequence (Q15366 whole entry, looked up): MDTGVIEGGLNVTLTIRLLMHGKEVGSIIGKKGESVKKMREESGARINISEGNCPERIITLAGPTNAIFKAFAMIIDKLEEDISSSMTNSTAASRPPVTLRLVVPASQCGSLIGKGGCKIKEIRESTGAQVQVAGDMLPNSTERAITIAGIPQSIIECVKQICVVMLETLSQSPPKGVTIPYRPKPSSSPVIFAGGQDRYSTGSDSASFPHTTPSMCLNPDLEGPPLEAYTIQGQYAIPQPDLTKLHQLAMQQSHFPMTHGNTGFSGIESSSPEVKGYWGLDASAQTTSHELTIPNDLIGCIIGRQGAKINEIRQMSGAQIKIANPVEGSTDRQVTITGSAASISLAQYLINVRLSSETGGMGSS
inactive: [1] 0.037 | [2] 0.083 | [3] -0.095 | [4] -0.156 | [5] -0.132 | [6] -0.058 | [7] 0.007 | [8] 0.018 | [9] -0.08 | [10] 0.004 | [11] 0.001 | [12] -0.074 | [13] -0.102 | [14] -0.088 | [15] 0.062 | [16] 0.099 | [17] 0.104 | [18] 0.019 | [19] -0.015 | [20] -0.023

PLIN2 (UniProt Q99541)
UniProt Q99541, sequence (Q99541 whole entry, looked up): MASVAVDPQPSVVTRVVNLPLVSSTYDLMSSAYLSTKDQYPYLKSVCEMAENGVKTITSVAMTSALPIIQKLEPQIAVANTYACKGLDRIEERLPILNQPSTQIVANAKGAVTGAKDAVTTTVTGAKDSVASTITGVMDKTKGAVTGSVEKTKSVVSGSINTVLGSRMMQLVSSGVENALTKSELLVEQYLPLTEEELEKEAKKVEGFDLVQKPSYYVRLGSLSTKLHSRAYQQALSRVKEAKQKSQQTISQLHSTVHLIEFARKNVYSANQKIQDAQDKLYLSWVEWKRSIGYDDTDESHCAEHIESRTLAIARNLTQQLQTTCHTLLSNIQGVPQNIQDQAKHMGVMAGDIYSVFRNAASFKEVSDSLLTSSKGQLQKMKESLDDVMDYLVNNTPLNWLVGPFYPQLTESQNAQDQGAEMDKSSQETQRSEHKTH
inactive: [1] -0.326 | [2] 0.037 | [3] 0.184 | [4] 0.03 | [5] -0.219 | [6] 0.04 | [7] -0.016 | [8] 0.047 | [9] -0.105 | [10] 0.027 | [11] 0.019 | [12] -0.194 | [13] -0.353 | [14] -0.059 | [15] 0.077 | [16] 0.203 | [17] 0.027 | [18] 0.035 | [19] -0.046 | [20] -0.044

PURA (UniProt Q00577)
UniProt Q00577, sequence (Q00577 whole entry, looked up): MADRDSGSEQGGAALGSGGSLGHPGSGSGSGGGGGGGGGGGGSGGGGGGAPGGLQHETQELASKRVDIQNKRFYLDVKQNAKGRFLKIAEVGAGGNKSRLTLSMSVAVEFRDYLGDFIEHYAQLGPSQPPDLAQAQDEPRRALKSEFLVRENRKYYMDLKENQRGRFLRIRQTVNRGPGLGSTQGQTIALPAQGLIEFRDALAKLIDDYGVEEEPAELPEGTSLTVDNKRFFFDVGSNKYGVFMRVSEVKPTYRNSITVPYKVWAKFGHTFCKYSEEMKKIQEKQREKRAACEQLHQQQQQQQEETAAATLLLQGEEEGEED
inactive: [1] 0.108 | [2] -0.089 | [3] 0.06 | [4] 0.105 | [5] 0.335 | [6] 0.017 | [7] -0.382 | [8] -0.12 | [9] 0.207 | [10] -0.06 | [11] 0.015 | [12] 0.105 | [13] 0.377 | [14] 0.036 | [15] -0.085 | [16] -0.079 | [17] -0.141 | [18] 0.248 | [19] 0.185 | [20] -0.114

PEX11B (UniProt O96011)
UniProt O96011, sequence (O96011 whole entry, looked up, change not shown): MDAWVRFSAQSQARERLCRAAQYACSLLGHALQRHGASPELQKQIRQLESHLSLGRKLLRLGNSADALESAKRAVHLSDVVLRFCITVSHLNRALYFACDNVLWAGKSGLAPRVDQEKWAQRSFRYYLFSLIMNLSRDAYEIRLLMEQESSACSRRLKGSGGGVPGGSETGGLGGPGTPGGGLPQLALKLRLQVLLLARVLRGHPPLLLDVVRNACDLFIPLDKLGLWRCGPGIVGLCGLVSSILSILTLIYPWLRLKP
inactive: [1] -0.022 | [2] 0.081 | [3] 0.04 | [4] 0.041 | [5] -0.071 | [6] -0.043 | [7] 0.049 | [8] 0.01 | [9] -0.063 | [10] 0.058 | [11] 0.095 | [12] 0.052 | [13] -0.03 | [14] 0.073 | [15] 0.047 | [16] 0.049 | [17] 0.114 | [18] -0.031 | [19] 0.035 | [20] 0.024

PARN (UniProt O95453)
UniProt O95453, sequence (O95453 whole entry, looked up): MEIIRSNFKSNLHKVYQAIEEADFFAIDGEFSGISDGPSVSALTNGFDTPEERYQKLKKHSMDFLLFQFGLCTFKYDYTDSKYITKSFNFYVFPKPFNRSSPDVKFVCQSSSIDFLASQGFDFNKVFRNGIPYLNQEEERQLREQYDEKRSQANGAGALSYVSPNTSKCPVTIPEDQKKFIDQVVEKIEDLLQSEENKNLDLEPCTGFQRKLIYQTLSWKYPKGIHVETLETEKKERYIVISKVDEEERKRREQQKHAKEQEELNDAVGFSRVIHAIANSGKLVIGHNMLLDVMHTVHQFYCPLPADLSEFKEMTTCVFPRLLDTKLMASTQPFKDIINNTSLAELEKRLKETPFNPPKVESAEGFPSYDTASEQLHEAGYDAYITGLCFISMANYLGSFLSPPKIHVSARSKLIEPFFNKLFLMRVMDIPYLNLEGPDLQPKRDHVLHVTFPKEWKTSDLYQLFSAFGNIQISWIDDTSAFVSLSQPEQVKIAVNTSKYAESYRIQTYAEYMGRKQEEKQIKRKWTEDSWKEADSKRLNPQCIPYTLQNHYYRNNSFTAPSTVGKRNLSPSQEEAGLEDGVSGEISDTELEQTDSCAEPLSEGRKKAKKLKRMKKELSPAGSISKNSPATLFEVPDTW
inactive: [1] -0.104 | [2] 0.019 | [3] -0.018 | [4] -0.073 | [5] -0.182 | [6] -0.011 | [7] -0.003 | [8] 0.018 | [9] -0.01 | [10] 0.076 | [11] 0.012 | [12] -0.042 | [13] -0.1 | [14] -0.087 | [15] 0.015 | [16] 0.03 | [17] 0.056 | [18] 0.028 | [19] -0.069 | [20] -0.082

POLR2I (UniProt P36954)
inactive: [1] -0.044 | [2] 0.024 | [3] -0.026 | [4] 0.233 | [5] 0.079 | [6] 0.338 | [7] -0.029 | [8] 0.021 | [9] 0.072 | [10] -0.054 | [11] -0.025 | [12] 0.115 | [13] 0.102 | [14] 0.067 | [15] 0.114 | [16] -0.243 | [17] -0.09 | [18] 0.028 | [19] -0.091 | [20] -0.005

POLR2G (UniProt P62487)
inactive: [1] -0.048 | [2] -0.038 | [3] 0.012 | [4] 0.188 | [5] 0.054 | [6] 0.202 | [7] 0.009 | [8] 0.002 | [9] 0 | [10] 0.065 | [11] 0.061 | [12] 0.153 | [13] -0.008 | [14] 0.003 | [15] -0.034 | [16] -0.148 | [17] -0.009 | [18] 0.004 | [19] 0.009 | [20] -0.037

PRIM1 (UniProt P49642)
UniProt P49642, sequence (P49642 whole entry, looked up): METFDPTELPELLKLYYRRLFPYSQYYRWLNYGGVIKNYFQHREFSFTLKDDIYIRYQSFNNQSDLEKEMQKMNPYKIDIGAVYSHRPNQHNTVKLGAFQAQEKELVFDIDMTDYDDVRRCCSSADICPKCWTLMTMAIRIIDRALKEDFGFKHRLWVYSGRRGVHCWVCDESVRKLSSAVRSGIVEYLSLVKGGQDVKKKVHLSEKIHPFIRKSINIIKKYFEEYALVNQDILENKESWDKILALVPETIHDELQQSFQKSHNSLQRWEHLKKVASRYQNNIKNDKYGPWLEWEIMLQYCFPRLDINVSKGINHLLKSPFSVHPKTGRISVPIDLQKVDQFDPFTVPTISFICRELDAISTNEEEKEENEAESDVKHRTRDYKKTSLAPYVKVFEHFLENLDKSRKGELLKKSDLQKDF
inactive: [1] 0.046 | [2] 0.01 | [3] -0.034 | [4] -0.055 | [5] -0.161 | [6] -0.009 | [7] -0.033 | [8] 0.009 | [9] -0.073 | [10] 0.06 | [11] -0.008 | [12] -0.016 | [13] -0.093 | [14] -0.056 | [15] 0.041 | [16] 0.065 | [17] 0.063 | [18] 0.089 | [19] 0.023 | [20] -0.037
